Among the data in PubChem BioAssay (NCI) are growth values, retold here.

Compounds without any hit were thinned out: in the full panel of roughly 83,000, 20% have a hit.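 Step 1: grow cells in 96-well plates. Step 2: add test compound at a single concentration. Step 3: incubate 48 h. Step 4: record percent growth.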 Calls of active or inactive are those of the source. The calls were made as follows: active = growth percent below 10; inactive = the rest.

One assay concerns SNB-19 CNS. Nature of the assay: NCI-60 one-dose screen, 48 h (100 = growth as untreated, 0 = no growth, -100 = all killed). The following applies: 10 µM unless noted.
On to `O=CNc1ccc2c(c1)Cc1cccc(NC=O)c1-2`, for which the growth is 102% (inactive).
For the compound `FC(F)(F)c1[nH]ncc1-c1nc2ccc3n[nH]c(C#Cc4cccnc4)c3c2c2c1CCCC2`, the growth is 59.9% (inactive).
With `CCOc1cc2ncc(C#N)c(Nc3ccc(OCc4cccc(F)c4)c(Cl)c3)c2cc1NC(=O)CCCCC1CCSS1` (centres undefined), the growth is 105% (inactive).
With `O=C(COc1ccc(-c2nc3cc(Cl)c(Cl)cc3[nH]2)cc1)N=Nc1c(O)[nH]c2ccccc12`, the growth is -35.9% (active).
The same measure, in the same setting: next, `Nc1n[nH]c2cc(F)c([C@@H]3Nc4ccc5[nH]ncc5c4[C@H]4C5CCC(C5)[C@@H]34)cc12` (some centres undefined): 35.4% (inactive); `C#CC(F)(F)[C@]1(O)CC[C@H]2[C@@H]3CCC4=CC(=O)CCC4=C3[C@@H](c3ccc(C(C)=O)cc3)C[C@@]21C`: 95.6% (inactive); `CCCOc1cc2ccccc2cc1C(=O)Nc1nc(N)c2c(ccc3nccc32)[nH]1`: -76.4% (active).
Regarding `CCc1nc(N)nc(N)c1C#CC(C)c1cc(-c2ccnc(C)c2)c2oc(C)nc2c1` (centres undefined), the growth was 7.53% (active).
Regarding `Clc1ccc2c(NCCCCNc3nc(N4CCCCC4)nc4ccccc34)ccnc2c1`, the growth is 18.6% (inactive).
Turning to `O=c1ccccc(-c2ccc(-c3ccco3)cc2)c1O`, the growth was 19.3% (inactive).
On the same count and under the same terms, next, `CCOC(=O)c1c(C)oc2ncnc(N3CCN(C(=S)Nc4ccccc4)CC3)c12`: 96.5% (inactive); `CCN1CCN(c2nc(NCCNc3ccnc4cc(Cl)ccc34)c3ccccc3n2)CC1`: 14.4% (inactive).
`COc1ccc(-c2n[nH]nc2-c2csc3ccccc23)cc1OC`: the growth was 30.4% (inactive).
`COc1ccc(O)c(N=Nc2nccs2)c1`: the growth is 94.9% (inactive).
Turning to `O=C(Oc1cccnc1)c1ccsc1Nc1ccnc(C(F)(F)F)c1`, the growth was 97.7% (inactive).
Regarding `Oc1ccccc1-c1nnc(CNc2ccc(Cl)cc2)o1`, the growth is 41.9% (inactive).
For `NC1=C(Cl)C(=O)c2ccc(S(N)(=O)=O)cc2C1=O`, the growth is -73% (active).
`CCOc1cc2ncc(C#N)c(Nc3ccc(F)c(Cl)c3)c2cc1NC(=O)CC1CCSS1` (centres undefined): the growth is -34.5% (active).
As for `Clc1ccc2c(NCCCCNc3nc(N4CCOCC4)nc4ccccc34)ccnc2c1`, the growth was 14.7% (inactive).
For `Cc1ccc(-c2onc3c(=O)[nH]nc(-c4ccccc4)c23)cc1`, the growth is 31.3% (inactive).
In the case of `CN(Cc1cc(Cl)cc(Cl)c1O)Cc1cc(Cl)cc(Cl)c1O`, the growth is 73.3% (inactive).
`CCN1CCN(c2nc(NCCCNc3ccnc4cc(Cl)ccc34)c3ccccc3n2)CC1`: the growth is 16.5% (inactive).
In the case of `CSc1ccc(-c2ccccc(=O)c2O)cc1`, the growth was 17.5% (inactive).
In the case of `Clc1ccc2c(NCCCNc3nc(-n4ccnc4)nc4ccccc34)ccnc2c1`, the growth is 92.1% (inactive).
`CC1CCNC(C)C1` (centres undefined): the growth is 114% (inactive).
Still for that read-out and setting: the value for `COc1ccc(NC(=O)c2ccc(/C=C/C(=O)c3ncc[nH]3)cc2)cc1` was 56.1% (inactive); that for `O=C1c2cc3c(cc2-c2c1c1ccc(F)cc1c(=O)n2C[C@H](O)[C@H](O)[C@H](O)CO)OCO3` was 2.14% (active).
As to `O=C(CCl)Oc1ccc(-c2ccccc2)c(Br)c1`, the growth was 107% (inactive).
Take `CCCCCCN(CCCCCC)C(=N)c1ccnc2ccccc12`: the growth was 84.1% (inactive).
Same read-out and setting: next, `Cc1cc(N2CCCCCC2)nc(NC2CCCC(Nc3ccnc4cc(Cl)ccc34)C2)n1` (centres undefined): -54.5% (active).

The test system of another assay is U251 CNS. The assay is described as above. The note with it: 10 µM unless noted.
On to `Cn1ccnc1C(=O)/C=C/c1ccc(CC(=O)Nc2ccccc2)cc1`, for which the growth was 7.03% (active).
Turning to `Cc1ccc2oc(=O)cc(C3c4ccc([nH]4)C(c4cc(=O)oc5ccc(C)cc45)c4ccc([nH]4)C(c4cc(=O)oc5ccc(C)cc45)c4ccc([nH]4)C(c4cc(=O)oc5ccc(C)cc45)c4ccc3[nH]4)c2c1` (centres undefined), the growth is -80.7% (active).
On the same count and under the same terms, the value for `CC(C)(C)CC(C)(C)c1ccc(OCCOCC[N+](C)(C)Cc2ccccc2)cc1` was -88.5% (active); that for `CN1CCN(CCCOc2cccc3nc(Nc4cc(Cl)cc(Cl)c4)ccc23)CC1` was -1.53% (active); that for `CC(C)C[C@@H](NC(=O)[C@@H](Cc1ccccc1)NC(=O)c1cnccn1)B1Oc2ccc(C[C@H](NC(=O)[C@H](Cc3ccc4c(c3)OB([C@@H](CC(C)C)NC(=O)[C@@H](Cc3ccccc3)NC(=O)c3cnccn3)O4)NC(=O)[C@@H](N)CC3CCC4OB([C@@H](CC(C)C)NC(=O)[C@@H](CC5CCCCC5)NC(=O)C5CNCCN5)OC4C3)C(=O)NCCCC[C@@H]3NC(=O)[C@@H](Cc4ccccc4)NC(=O)[C@H](CC(=O)O)NC(=O)CNC(=O)[C@H](CCCNC(=N)N)NC3=O)cc2O1` (some centres undefined) was -58.4% (active).
The same measure, in the same setting: the value for `CCN(CC)c1ccc(/C=N\NC(=O)/C=C/C=C/c2ccc3c(c2)OCO3)c(O)c1` was 43.3% (inactive); that for `O=S(=O)(Nc1ccc(NS(=O)(=O)c2ccccc2)c(Cl)c1)c1ccccc1` was 105% (inactive).
With `COc1ccc(/C=C/c2nc3ccccc3nc2/C=C/c2ccc(OC)cc2)cc1`, the growth was 95.4% (inactive).
On to `COc1ccc(/C=C/C(=O)c2cc(O)ccc2O)cc1`, for which the growth is 84.8% (inactive).
Regarding `O=CNc1ccc2c(c1)Cc1cccc(NC=O)c1-2`, the growth was 95.1% (inactive).
Regarding `FC(F)(F)c1[nH]ncc1-c1nc2ccc3n[nH]c(C#Cc4cccnc4)c3c2c2c1CCCC2`, the growth was 54.7% (inactive).
For the compound `CCOc1cc2ncc(C#N)c(Nc3ccc(OCc4cccc(F)c4)c(Cl)c3)c2cc1NC(=O)CCCCC1CCSS1` (centres undefined), the growth is 82.5% (inactive).
For `O=C(COc1ccc(-c2nc3cc(Cl)c(Cl)cc3[nH]2)cc1)N=Nc1c(O)[nH]c2ccccc12`, the growth was -86.3% (active).
`Nc1n[nH]c2cc(F)c([C@@H]3Nc4ccc5[nH]ncc5c4[C@H]4C5CCC(C5)[C@@H]34)cc12` (some centres undefined): the growth is 2.97% (active).
With `C#CC(F)(F)[C@]1(O)CC[C@H]2[C@@H]3CCC4=CC(=O)CCC4=C3[C@@H](c3ccc(C(C)=O)cc3)C[C@@]21C`, the growth is 75.5% (inactive).
As for `CCCOc1cc2ccccc2cc1C(=O)Nc1nc(N)c2c(ccc3nccc32)[nH]1`, the growth is -83.5% (active).
Regarding `CCc1nc(N)nc(N)c1C#CC(C)c1cc(-c2ccnc(C)c2)c2oc(C)nc2c1` (centres undefined), the growth is 3.52% (active).
`Clc1ccc2c(NCCCCNc3nc(N4CCCCC4)nc4ccccc34)ccnc2c1`: the growth was -32.9% (active).
On to `O=c1ccccc(-c2ccc(-c3ccco3)cc2)c1O`, for which the growth was 8.2% (active).
The same measure, in the same setting: the value for `CCOC(=O)c1c(C)oc2ncnc(N3CCN(C(=S)Nc4ccccc4)CC3)c12` was 89.7% (inactive); that for `CCN1CCN(c2nc(NCCNc3ccnc4cc(Cl)ccc34)c3ccccc3n2)CC1` was -16.7% (active); that for `COc1ccc(-c2n[nH]nc2-c2csc3ccccc23)cc1OC` was 22.1% (inactive).
For `COc1ccc(O)c(N=Nc2nccs2)c1`, the growth is 54.4% (inactive).
Regarding `O=C(Oc1cccnc1)c1ccsc1Nc1ccnc(C(F)(F)F)c1`, the growth was 92.5% (inactive).
Regarding `Oc1ccccc1-c1nnc(CNc2ccc(Cl)cc2)o1`, the growth was 16% (inactive).
As for `NC1=C(Cl)C(=O)c2ccc(S(N)(=O)=O)cc2C1=O`, the growth is -90.7% (active).
On the same count and under the same terms, the value for `CCOc1cc2ncc(C#N)c(Nc3ccc(F)c(Cl)c3)c2cc1NC(=O)CC1CCSS1` (centres undefined) was -58.9% (active); that for `Clc1ccc2c(NCCCCNc3nc(N4CCOCC4)nc4ccccc34)ccnc2c1` was -59.6% (active); that for `Cc1ccc(-c2onc3c(=O)[nH]nc(-c4ccccc4)c23)cc1` was 20.3% (inactive).
Take `CN(Cc1cc(Cl)cc(Cl)c1O)Cc1cc(Cl)cc(Cl)c1O`: the growth is 58.6% (inactive).
Still for that read-out and setting: the value for `CCN1CCN(c2nc(NCCCNc3ccnc4cc(Cl)ccc34)c3ccccc3n2)CC1` was -26.7% (active).
Consider `CSc1ccc(-c2ccccc(=O)c2O)cc1`, for which the growth is 9.54% (active).
On to `Clc1ccc2c(NCCCNc3nc(-n4ccnc4)nc4ccccc34)ccnc2c1`, for which the growth is 83.5% (inactive).
As to `CC1CCNC(C)C1` (centres undefined), the growth is 108% (inactive).
Regarding `COc1ccc(NC(=O)c2ccc(/C=C/C(=O)c3ncc[nH]3)cc2)cc1`, the growth is 18.8% (inactive).
With `O=C1c2cc3c(cc2-c2c1c1ccc(F)cc1c(=O)n2C[C@H](O)[C@H](O)[C@H](O)CO)OCO3`, the growth is -22.4% (active).
Take `O=C(CCl)Oc1ccc(-c2ccccc2)c(Br)c1`: the growth is 102% (inactive).
For `CCCCCCN(CCCCCC)C(=N)c1ccnc2ccccc12`, the growth is 63.9% (inactive).
Regarding `Cc1cc(N2CCCCCC2)nc(NC2CCCC(Nc3ccnc4cc(Cl)ccc34)C2)n1` (centres undefined), the growth was -94.8% (active).
